Among the test systems are NCI-H23 lung; NCI-H226 lung; NCI-H322M lung; HOP-62 NSCLC; NCI-H460 lung; HOP-92 NSCLC; NCI-H522 lung; A549/ATCC NSCLC; 786-0 renal; COLO 205 colon.
Holding throughout (assay): NCI-60 one-dose screen, 48 h (100 = growth as untreated, 0 = no growth, -100 = all killed)
Holding throughout (conditions): 10 µM unless noted

SMILES strings stand for the structures. This is part of a sample that, as a whole, favours compounds with a hit. Of some 83,000 tested, about 20% had one in any assay.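 For each line, cells grew in 96-well plates with the test compound present at a single concentration for 48 hours.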 Unmarked numbers belong to inactive results. Calls of active or inactive are those of the source. The calls were made as follows: active = growth percent below 10; inactive = the rest.

Data on 13 compounds can be found in PubChem BioAssay (NCI).

For `O=C(O)Cn1ccc2ccccc21`, the growth in the assay on NCI-H23 lung is 100%; in the assay on NCI-H226 lung, 110%; in the assay with NCI-H322M lung it was 100%; with HOP-62 NSCLC, 79.9%; in the assay on NCI-H460 lung it was 103%; in the assay with HOP-92 NSCLC it was 88.2%. Moreover, the growth was 77.7% with NCI-H522 lung, 99.4% with A549/ATCC NSCLC, 101% with 786-0 renal and 153% with COLO 205 colon.

Regarding `C#CC[C@@H]1C[C@]2(C)[C@H]3CC=C4[C@H]5CC(C)(C)CC[C@]5(C(=O)NCCCCN)CC[C@@]4(C)[C@]3(C)CC[C@H]2C(C)(C)[C@H]1OC(C)=O`, the growth is 78.9% with NCI-H23 lung; 90.3% in the assay with NCI-H226 lung; 36% in the assay on NCI-H322M lung; 92.2% in the assay on HOP-62 NSCLC; -27.6% (active) with NCI-H460 lung; 2.98% (active) with HOP-92 NSCLC. Further, the growth is 70.1% with NCI-H522 lung, 27.8% in the assay on A549/ATCC NSCLC, 6.69% (active) in the assay with 786-0 renal and -49.7% (active) with COLO 205 colon.

Take `COc1cc(/C=C/c2ccc3c(Br)cc(Br)c(O)c3n2)ccc1O`: the growth is 36.9% with NCI-H23 lung; 67.7% in the assay with NCI-H226 lung; 40.5% in the assay on NCI-H322M lung; 33% in the assay with HOP-62 NSCLC; 3.91% (active) in the assay with NCI-H460 lung; 16.6% with HOP-92 NSCLC. The growth is -38.2% (active) with NCI-H522 lung, 14.2% in the assay on A549/ATCC NSCLC, 32.6% with 786-0 renal and 58% with COLO 205 colon.

For `CCCCCCCCCCCCCCCCCC1=NC(C)(C)CN1C(C)(C)CO`, the growth in the assay on NCI-H23 lung was -14.5% (active); with NCI-H226 lung, 22.9%; in the assay with NCI-H322M lung, 16.3%; in the assay with HOP-62 NSCLC it was -100% (active); in the assay with NCI-H460 lung it was -100% (active); in the assay with HOP-92 NSCLC, -6.66% (active). Further, the growth was -84.8% (active) in the assay with NCI-H522 lung, -93.8% (active) in the assay on A549/ATCC NSCLC, -37.5% (active) in the assay on 786-0 renal and -99.8% (active) in the assay with COLO 205 colon.

For the compound `Nc1ncnc2c1N=C(c1ccc(F)cc1)CC(c1sc(Cl)nc1Cl)N2` (stereo not given), the growth in the assay with NCI-H23 lung was 92.9%; in the assay on NCI-H226 lung it was 90.1%; with NCI-H322M lung, 106%; in the assay on HOP-62 NSCLC it was 105%; in the assay on NCI-H460 lung it was 101%; in the assay on HOP-92 NSCLC it was 71%. Besides, the growth is 88.7% with NCI-H522 lung, 92.4% in the assay on A549/ATCC NSCLC, 92.6% with 786-0 renal and 104% with COLO 205 colon.

For the compound `CNCc1ccccc1CN(CC(=O)Nc1ccc2c(c1)CC1(C2)C(=O)Nc2ncccc21)C(=O)C(C)(C)C` (stereo not given), the growth in the assay on NCI-H23 lung is 103%; with NCI-H226 lung, 95%; with NCI-H322M lung, 100%; in the assay on HOP-62 NSCLC it was 102%; with NCI-H460 lung, 106%; in the assay with HOP-92 NSCLC it was 104%. Moreover, the growth with NCI-H522 lung is 93.5%; in the assay on A549/ATCC NSCLC it was 103%; in the assay with 786-0 renal, 107%; in the assay on COLO 205 colon it was 102%.

As for `COc1cccc(/C=N/N=C(N)N)c1`, the growth in the assay with NCI-H23 lung is 103%; in the assay with NCI-H226 lung, 98.3%; in the assay on NCI-H322M lung it was 114%; in the assay with HOP-62 NSCLC, 104%; with NCI-H460 lung, 111%; with HOP-92 NSCLC, 91.1%. Moreover, the growth is 97.4% in the assay with NCI-H522 lung, 102% with A549/ATCC NSCLC, 117% in the assay on 786-0 renal and 109% with COLO 205 colon.

Consider `O=C(Nc1cccc(Cl)c1)Nc1cc(C(F)(F)F)ccc1Cl`, for which the growth was -12.3% (active) in the assay on NCI-H23 lung; 20.8% with NCI-H226 lung; 30.8% in the assay on NCI-H322M lung; 41.3% in the assay with HOP-62 NSCLC; -34.6% (active) in the assay with NCI-H460 lung; -20.3% (active) in the assay with HOP-92 NSCLC. In addition, the growth with NCI-H522 lung was -26.9% (active); in the assay with A549/ATCC NSCLC, 11.3%; with 786-0 renal, 8.47% (active); in the assay on COLO 205 colon it was -28.2% (active).

Take `O=NN(CC(=O)NNc1ccccc1)CC(=O)NNc1ccccc1`: the growth in the assay on NCI-H23 lung is 103%; in the assay with NCI-H226 lung, 85.9%; with NCI-H322M lung, 85%; in the assay with HOP-62 NSCLC, 87.8%; in the assay with NCI-H460 lung, 66.2%; in the assay on HOP-92 NSCLC, 88.5%. In addition, the growth was 52% with NCI-H522 lung, 65.9% in the assay with A549/ATCC NSCLC, 90.9% with 786-0 renal and 68.6% in the assay with COLO 205 colon.

For the compound `COCCOCCOCc1n(Cc2ccc3ccccc3n2)c2ccccc2[n+]1Cc1ccc2ccccc2c1`, the growth is 1.03% (active) in the assay with NCI-H23 lung; 28.1% in the assay on NCI-H226 lung; 26.8% in the assay with NCI-H322M lung; 11.7% with HOP-62 NSCLC; 7.94% (active) in the assay on NCI-H460 lung; -18.2% (active) with HOP-92 NSCLC. Further, the growth with NCI-H522 lung is 0.793% (active); in the assay on A549/ATCC NSCLC, 22.5%; in the assay with 786-0 renal it was 21.2%; with COLO 205 colon it was -73.3% (active).

For the compound `Cc1c(C)c(C)c([N+](=O)[O-])c([N+](=O)[O-])c1C`, the growth in the assay with NCI-H23 lung was 107%; with NCI-H226 lung, 104%; in the assay with NCI-H322M lung, 116%; in the assay on HOP-62 NSCLC it was 103%; in the assay on NCI-H460 lung, 108%; with HOP-92 NSCLC, 69%. The growth is 98.7% in the assay with NCI-H522 lung, 93.4% with A549/ATCC NSCLC, 93.6% in the assay on 786-0 renal and 115% in the assay on COLO 205 colon.

Take `CCOC(=O)c1c(NC(=O)c2ccccc2)sc2c(O)c(CN(CC)CC)ccc12`: the growth in the assay on NCI-H23 lung was 2.37% (active); in the assay with NCI-H226 lung, -21.7% (active); in the assay with NCI-H322M lung, 50.6%; with HOP-62 NSCLC it was -17.2% (active); in the assay on NCI-H460 lung it was 4.01% (active); in the assay on HOP-92 NSCLC, 46.3%. The growth in the assay with NCI-H522 lung was -45.3% (active); in the assay with A549/ATCC NSCLC, 11.4%; in the assay on 786-0 renal, 18.5%; in the assay with COLO 205 colon, -74.7% (active).

For the compound `Cc1cc(C)c(C#N)c(SCC(=O)c2sc3c(C#N)c(C)cc(C)[n+]3c2[O-])n1`, the growth in the assay on NCI-H23 lung was 39.4%; in the assay on NCI-H226 lung, 46.3%; in the assay with NCI-H322M lung it was 29%; in the assay with HOP-62 NSCLC, 17%; with NCI-H460 lung it was 6.25% (active); in the assay with HOP-92 NSCLC, 51.8%. In addition, the growth in the assay on NCI-H522 lung is -31.1% (active); in the assay with A549/ATCC NSCLC, 19.9%; in the assay on 786-0 renal it was 30.6%; in the assay on COLO 205 colon it was 5.03% (active).
